# Hits are enriched below; roughly 4.2% of the tested compounds scored in any of these assays.
# TIM10 inh = TIM10 yeast growth inhibition; S. cerevisiae TIM10 strain growth, BacTiter-Glo luminescence, 24 h; inhibition, % at 10 µM; 330,000 compounds, 1.4% hits;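 active = inhibition of 40% or more at the single tested concentration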;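 also: wild-type TIM10 isogenic control strain grown at permissive 25 °C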
# NALP1 yeast inh = inhibitors of NALP1 inflammasome in yeast; inhibition, % at 10 µM; AID 2071; S. cerevisiae NALP1/ASC/caspase-1 growth, X-gal OD620, 72 h; 280,000 compounds, 0.61% hits; in the data active = inhibition mostly above about 24%, no sharp cut-off; inactive = mostly below about 32%
# tim23-1 inh = growth inhibitors of tim23-1 mutant yeast; S. cerevisiae tim23-1 growth, BacTiter-Glo luminescence, 24 h; inhibition, % at 20 µM; 330,000 compounds, 1.3% hits;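 active = growth inhibition of the mutant yeast at or above 50%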;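 also: temperature-sensitive mutant grown at 25 °C; plate controls were DMSO-treated mutant yeast for no effect and medium wells lacking yeast for full effect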
# tim10-1 inh = tim10-1 yeast growth inhibition | S. cerevisiae tim10-1 ts strain growth, BacTiter-Glo, 24 h | 330,000 compounds, 2.2% hits | inhibition, % at 20 µM;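 active = inhibition of at least 40%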;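 also: mutant grown at 25 °C; 0% = DMSO wells with yeast and 100% = wells holding no yeast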
# V-ATPase pHluor = alters yeast V-ATPase proton transport; response, % at 10 µM; 350,000 compounds, 0.37% hits; AID 504577; S. cerevisiae, pHLuorin cytosolic pH fluorescence; in the data active = response mostly above about 7.3%, no sharp cut-off; inactive = mostly below about 5.4%; also: actives read high
# NLRP3 yeast inh = NALP3 inhibition in yeast. AID 2825. Yeast reconstituted NLRP3/ASC/caspase-1, beta-gal luminescence, 24 h. inhibition, % at 10 µM. 330,000 compounds, 0.39% hits;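 active = inhibition of 50% or more; inactive = inhibition below 50%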;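 also: plate controls were induced DMSO wells for no effect and uninduced yeast grown without galactose for full effect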
# NALP3 confirm = NALP3 inhibition confirmation in yeast; shares compounds with NLRP3 yeast inh; yeast expressing human NALP3, luminescence; inhibition, % at 10 µM; 1,300 compounds, 81% hits; AID 435006; in the data active = inhibition above about 48%
# Casp1 ASC ctr = caspase-1-ASC yeast counter-screen hit; shares compounds with NLRP3 yeast inh; yeast expressing Caspase-1-ASC, luminescence counter screen; inhibition, % at 10 µM; 1,000 compounds, 66% hits; AID 488784
# NALP3 yeast rt = confirmation retest of NALP3 inhibitors in yeast; shares compounds with NLRP3 yeast inh; yeast expressing human NALP3, luminescence read-out; inhibition, % at 10 µM; 1,000 compounds, 53% hits; AID 488794
# * hit, by the source's call; . = no result given. Rule as the data show it, unless noted: active = inhibition above about 50%; inactive = the rest.
SMILES,TIM10 inh,NALP1 yeast inh,tim23-1 inh,tim10-1 inh,V-ATPase pHluor,NLRP3 yeast inh,NALP3 confirm,Casp1 ASC ctr,NALP3 yeast rt
CCn1cc(C(C)(C)C)c(C#N)c1NC(C)=O,5,.,-9,-11,1,5,.,.,.
CC1(c2ccc(Cl)cc2)NC(=O)N(CC(=O)Nc2ccc(F)cc2)C1=O (stereo unspecified),1,9,-6,-33,-5,12,.,.,.
Cc1nc(SCC(=O)NCC2CCCO2)c2c3c(sc2n1)CCCC3 (stereo unspecified),34,4,43,32,0,22,.,.,.
O=S(=O)(c1ccc(Cl)s1)N1CCN(CCc2ccccc2)CC1,13,18,37,33,1,60*,76*,63*,53*
CCOC(=O)N1CCN(C(=O)c2ccc3nc(N4CCC(C)CC4)sc3c2)CC1,27,9,23,37,3,18,.,.,.
COc1ccc(-c2nnc(SCc3cccc(C#N)c3)o2)cc1,8,0,21,-24,-1,54*,37,.,.
CCCCCOc1ccc(CSc2n[nH]c(C)n2)cc1,26,22,34,32,-1,64*,75*,70*,82*
COc1ccc(Cl)cc1C(=O)Nc1nc2ccccc2[nH]1,22,38*,31,-23,-3,72*,78*,77*,72*
Cc1ccc(OC(=O)c2ccc(C)c([N+](=O)[O-])c2)cn1,-1,-2,7,8,1,19,.,.,.
O=S1c2ccccc2Oc2ccccc21,.,.,.,.,-1,.,.,.,.
N/C(=N\OC(=O)c1ccco1)c1ccccn1,8,4,-1,5,1,-16,.,.,.
Cc1ccc(S(=O)(=O)Nc2c(Cl)c(Cl)c(O)c3ccccc23)cc1,9,21,48,21,.,4,.,.,.
CCSc1oc(-c2ccco2)nc1S(=O)(=O)c1ccc(C)cc1,-13,15,25,-4,-1,52*,50*,50*,46
CCOC(=O)c1cnn(-c2cccc(Cl)c2)c1N,-14,18,-9,-11,-2,56*,73*,53*,32
Nc1nc2ccccc2cc1S(=O)(=O)c1ccccc1,-28,0,12,-18,-1,83*,87*,.,.
O=C(CSc1ncnc2c1oc1ccccc12)NCc1ccc(F)cc1,-18,8,26,7,-1,55*,63*,43,29
Cc1cc(C)c(S(=O)(=O)n2nc(C)c(Br)c2C)c(C)c1,0,24,-2,10,3,7,.,.,.
Cc1ccc(-c2nc3ccccc3[nH]2)cc1NC(=O)c1ccc2c(c1)OCO2,-25,5,-10,-25,-1,60*,59*,56*,59*
Nc1ccc(Oc2cc(N)cc(Oc3ccccc3)c2)cc1,35,9,48,29,-2,50*,64*,23,45
OCCNCCCCOc1ccc(F)cc1,3,6,-2,-11,1,22,.,.,.
COc1ccc(C(=O)NNC(=S)NC(=O)c2cccs2)cc1,3,-12,28,4,-2,56*,71*,27,44
COc1cccc(NC(=O)c2cc3ccccc3o/c2=N\O)c1,14,16,47,-18,7,35,.,.,.
Cc1snc(SCc2ccc(Cl)cc2)c1C#N,5,28,1,-5,-2,52*,49*,63*,25
Cc1cccc(N2CCN(CC(O)COc3ccccc3Cl)CC2)c1 (stereo unspecified),13,14,29,-3,-2,50*,64*,37,46
O=C(COc1ccccc1/C=C1\SC(=O)NC1=O)Nc1ccccc1,13,0,25,18,1,18,.,.,.
SMILES,TIM10 inh,NALP1 yeast inh,tim23-1 inh,tim10-1 inh,V-ATPase pHluor,NLRP3 yeast inh,NALP3 confirm,Casp1 ASC ctr,NALP3 yeast rt
CO/N=C(\Cn1ncc(N2CCCC2)c(Cl)c1=O)c1ccc(Cl)cc1,-29,22,28,12,-4,70*,73*,75*,60*
CCOc1ccc(NCc2cccn2-c2nnc(N3CCC(C(=O)NCCCN4CCCCC4)CC3)s2)cc1,8,-12,-5,6,4,6,.,.,.
O=C(Nc1ccc(OC(=O)c2ccco2)cc1)c1ccco1,29,-1,35,-8,-3,-14,.,.,.
Nc1ccc(Oc2ccc3nc(-c4ccccc4)c(-c4ccccc4)nc3c2)cc1,11,-1,46,35,-2,-1,.,.,.
Cn1c(=NC(=O)COc2ccccc2)sc2ccccc21,-7,0,8,-24,-1,60*,47,.,.
COc1cc(C)nc(N2CCC(C(=O)NCC3CCCO3)CC2)n1 (stereo unspecified),15,.,13,19,3,18,.,.,.
COc1cc(/C=N/O)cc(Br)c1OCC(=O)NCc1ccccc1,16,20,7,9,1,33,.,.,.
COc1ccc([C@@H]2[C@@H]3C(=O)N(C(C)(C)C)C(=O)[C@@H]3[C@]3(Cc4ccccc4)C(=O)N(c4ccc(C(F)(F)F)cc4)C(=O)N23)cc1,20,13,23,2,1,6,.,.,.
COc1cc(C(=O)O/N=C2/C=C(C)C(=O)C=C2C)cc(OC)c1OC,30,.,33,37,-1,-1,.,.,.
COc1cccc(/C=C/C(=O)Nc2cccc(C(C)=O)c2)c1OC,22,-4,27,7,-2,7,.,.,.
CSc1nc2ccc(NC(=O)c3ccco3)cc2s1,-38,39,21,-71,0,51*,58*,56*,54*
CN(C)c1ccc(/C=C(\C#N)c2ccccn2)cc1,30,44,33,29,0,51*,34,.,.
COc1cc2cc(Oc3ccc4ccc(=O)oc4c3)c(=O)oc2cc1OC(C)=O,8,-2,14,13,3,6,.,.,.
Cc1cc(C)cc(C(=O)Nc2nc3ccccc3[nH]2)c1,13,23,47,11,4,52*,52*,61*,47
COc1ccc(-c2ccc(S(=O)(=O)N3CCCC3)cc2)cc1,12,11,28,-12,2,53*,47,54*,44
O=C(NC(=S)/C(=C1\CCCCCN1)[N+](=O)[O-])c1ccccc1,-9,.,7,-15,3,59*,54*,64*,44
O=C(CSc1nc(COc2ccccc2)nc2ccccc12)NC1CCCC1,-8,-3,17,12,-4,71*,40,67*,56*
COc1cccc(CN(CC(=O)NCC2CCCO2)C(=O)CNS(=O)(=O)c2ccccc2)c1 (stereo unspecified),-4,.,1,15,-1,3,.,.,.
Clc1ccccc1N=C1NN=C(c2cccs2)CS1,19,12,38,27,0,52*,71*,59*,50

# Source: PubChem BioAssay (several laboratories)
